Values joined by “and” are separate entries in the source; they are usually repeats but may differ in a detail not shown here. Equal values may be shown once. Records with an inconclusive call do not appear. Entries that show only a call come without a potency. Active and inactive are the calls of the source. Calls come from the whole dose curve.
Potency is the fitted concentration of half-maximal effect.

The assay is described as follows: qHTS assay for small molecule agonists of the p53 signaling pathway - cell viability (AID 651633). Note: nearly all actives have a fitted effect of over 30% in size. The following applies: p53RE-bla HCT-116 viability, ATP luminescence, 16 h; series mostly up to 83.3 µM. The source says: National Center for Advancing Translational Sciences [NCATS]
NIH Chemical Genomics Center [NCGC]
U.S. Environmental Protection Agency [EPA]
National Institutes of Environmental Health Sciences [NIEHS]
National Toxicology Program [NTP]
U.S. Food and Drug Administration [FDA]
p53, a tumor suppressor protein, is activated following cellular insult, including DNA damage and other cellular stresses. The activation of p53 regulates cell fate by inducing DNA repair, cell cycle arrest, apoptosis, or cellular senescence. The activation of p53, therefore, is a good indicator of DNA damage and other cellular stresses. […] The activation of the reporter gene under culture conditions can be detected by fluorescence intensity. This cell line was used to screen the Tox21 compound library in a 1536-well plate format and to identify agonists that activate the p53 signaling pathway.
Tox21 Assay Protocol Summary:
The p53RE-bla cells were dispensed at 4,000 cells/5 ul/well in 1536-well black wall/clear bottom plates using a Multidrop dispenser. After the assay plates were incubated at a 37 C/5% CO2 incubator for 5 hours, 23 nL of compounds dissolved in DMSO, positive controls or DMSO only was transferred to the assay plate by a pin tool. The plates were incubated at 37 C for 16 hours. After 1 uL of LiveBLAzerTM B/G FRET substrate was added using a Flying Reagent Dispenser, the plates were incubated at room temperature for 2 hours, and fluorescence intensity was measured by an Envision plate reader.
For cell viability readout that measures cytotoxicity, 4 ul/well of CellTiter-Glo reagent was added into the assay plates using a Flying Reagent Dispenser. After 30 min incubation at room temperature, the luminescence intensity in the plates was measured using a ViewLux plate reader.
On to `CN(C)C(=O)Nc1cccc(OC(=O)NC(C)(C)C)c1`, for which the Potency entry is “inactive”.

Regarding `CC[N+]1(CCOC(=O)C(O)(c2ccccc2)c2ccccc2)CCCCC1`, the Potency result was “inactive”.

As for `COc1cc(CC(C)N)c(OC)cc1Br` (stereo not given), the Potency result was “inactive”. As for `C=CC(=O)NC(C)(C)CC(C)=O`, the entry is “inactive”; as for `N#CC(C#N)=Cc1ccc(O)c(O)c1`, “inactive”; as for `C1CCNCC1`, “inactive”. Then `CC(Cc1ccccc1)NCc1ccccc1Cl` (stereo not given), with “inactive”; and `CC(C)c1ccc(NC(=O)N(C)C)cc1`, with “inactive”.

For `CCc1cnc(C2=NC(C)(C(C)C)C(=O)N2)c(C(=O)O)c1` (stereo not given), the Potency entry was “inactive”. As for `C=CCc1ccc(OC(=O)Cc2ccccc2)c(OC)c1`, the entry is “inactive”; as for `C[CH2][Hg][S]c1ccccc1C(=O)O`, 3.35 µM (active) and 2.43 µM (active). As for `CCCCCCCCCCCCN(C)C`, the Potency entry is “inactive”.

Consider `O=C(Cl)OCCOCCOC(=O)Cl`, for which the Potency result is “inactive”. `CCOC(=O)NC(O)C(Cl)(Cl)Cl` (stereo not given): the Potency result was “inactive”. In the case of `O=C1c2ccccc2C(=O)N1SC(Cl)(Cl)Cl`, the Potency result is “inactive”. As for `O=C(CCl)CCl`, the Potency result was “inactive”.

`CCCCCCCCCCCC[N+](C)(C)CCOc1ccccc1`: the Potency is 29.8 µM (active) and 21.7 µM (active).

In the case of `CCSCc1ccccc1OC(=O)NC`, the Potency entry was “inactive”. In the case of `ClCc1ccccc1Cl`, the Potency entry was “inactive”. Consider `C=CCN1C[C@H](C)N([C@H](c2ccc(C(=O)N(CC)CC)cc2)c2cccc(OC)c2)C[C@H]1C`, for which the Potency entry was “inactive”. As for `CCc1ccccc1N`, the entry is “inactive”; as for `CCOC(=O)c1cn2nc(OP(=S)(OCC)OCC)cc2nc1C`, “inactive”; as for `O=C(Cc1ccccc1)c1ccccc1`, “inactive”. As for `O=C(O)c1cc(I)cc(I)c1I`, the entry is “inactive”; as for `CCNC(=O)NC(=O)/C(C#N)=N/OC`, “inactive”; as for `CC(C)(C)NCC(O)c1ccccc1Cl` (stereo not given), “inactive”. As for `Cc1ncc(C[n+]2csc(CCO)c2C)c(N)n1`, the entry is “inactive”; as for `C=CCSSCC=C`, “inactive”; as for `CCCCC(CC)COC(=O)c1c(Br)c(Br)c(Br)c(Br)c1C(=O)OCC(CC)CCCC` (stereo not given), “inactive”.

Turning to `O=C=NC1CCCCC1`, the Potency entry was “inactive”. As for `CC(=O)NNc1ccccc1`, the entry is “inactive”. Turning to `CCCCOC(=O)CCC(=O)OCCCC`, the Potency entry was “inactive”.

With `N#CC(C#N)=C(C#N)C#N`, the Potency result is “inactive”. Take `CN1CC[C@]23c4c5ccc(O)c4O[C@H]2[C@@H](O)CC[C@H]3[C@H]1C5`: the Potency entry is “inactive”.

`c1ccc2sc(SNC3CCCCC3)nc2c1`: the Potency result was “inactive”.

Regarding `CC(C)(C#N)C(C)(C)C#N`, the Potency result is “inactive”.

For `CCCCCCCCP(=O)(O)O`, the Potency result was “inactive”.

Consider `C[C@@H]1C[C@@H]([C@H](O)CC2CC(=O)NC(=O)C2)C(=O)[C@@H](C)C1`, for which the Potency result is “inactive”. For `O=S(=O)(Cl)Cl`, the Potency entry was “inactive”.

As to `CON(C)C(=O)Nc1ccc(Cl)cc1`, the Potency result is “inactive”.

These data come from PubChem BioAssay (Tox21).
